Reference: ChEMBL document CHEMBL1157539, “Thousands of chemical starting points for antimalarial lead identification” (Nature, 2010)

Key:
Assay type in all cases: functional
Plasmodium falciparum [1] = test: GSK_TCMDC: Inhibition of Plasmodium falciparum 3D7 in whole red blood cells, using parasite LDH activity as an index of growth. Test compounds present at 2uM
Plasmodium falciparum [2] = test: GSK_TCMDC: Inhibition of Plasmodium falciparum Dd2 in whole red blood cells, using parasite LDH activity as an index of growth. Test compounds present at 2uM
HepG2 = test: GSK_TCMDC: Percent inhibition of human HepG2 cell line. Test compounds present at 10uM.

| Structure (SMILES) | Inhibition (Plasmodium falciparum [1]) [%] | Inhibition (Plasmodium falciparum [2]) [%] | Inhibition (HepG2) [%] |
| --- | --- | --- | --- |
| CCC[C@@H]([C@@H](CC(C)C)C(=O)N[C@@H](CCCNc1nccc(C(F)(F)F)n1)C(=O)Nc1nccs1)N(O)C=O | 99 | 98 | 0 |
| COc1cc2nc(NCCC(C)C)n3nc(-c4ccccc4)nc3c2cc1OC | 94 | 97 | 0 |
| Cc1ccc2c(=NN=Cc3ccc(Cl)cc3)cc(C)[nH]c2c1 | 100 | 34 | 0 |
| COc1ccc2nc(C)cc(Nc3ccc(Oc4ccc(Br)c5ccccc45)c(Cl)c3)c2c1 | 100 | 100 | 100 |
| CCN(CCCNc1nc(=S)[nH]c2cc(OC)c(OC)cc12)c1ccccc1 | 100 | 23 | 14 |
| CNCCNCc1ccc(-c2ccc(-c3nc4cccc(C)c4[nH]3)cc2)cc1.O=C(O)C(F)(F)F | 96 | 79 | 19 |
| CC(C)(C)c1ccc(CN2CCCCC(NC(=O)c3cc(-c4cccc(F)c4)cs3)C2)cc1.O=C(O)C(F)(F)F (stereo not given) | 98 | 84 | 8 |
| CC(C)(C)c1ccc(CNC(=O)c2ccc(-c3nc4cc(C(C)(C)C)ccc4[nH]3)cc2)cc1 | 96 | 49 | 21 |
| CC(C)CCN(Cc1cncn1Cc1cccc(C(F)(F)F)c1)C(=O)c1ccccc1C#N | 99 | 96 | 0 |
| Cc1cc(C2CCN(CCCCNC(=O)c3ccc(NC(=O)c4ccc(Cl)cc4)cc3)CC2)c(C)cc1OCc1ccccn1.Cl | 96 | 65 | 18 |
| Cl.Oc1ccc(Nc2nc(N3CCCC3)c3ccccc3n2)cc1 | 100 | 100 | 10 |
| O=C(NC1CCN(CCCc2ccccc2)CC1)c1ccc(-c2cccc(C(F)(F)F)c2)s1.O=C(O)C(F)(F)F | 95 | 47 | 93 |
| NS(=O)(=O)c1ccc(CNc2ccc3ncc(-c4ccc(OC(F)(F)F)cc4)n3n2)cc1 | 97 | 99 | 10 |
| CNC(=O)COC(=O)c1c2c(nc3ccccc13)C(=Cc1ccc3c(c1)OCO3)CCC2 | 83 | 36 | 7 |
| COc1ccc(CCNCCCCCNCCc2ccc(Cl)cc2)cc1OC.Cl | 100 | 0 | 32 |
| N#Cc1ccccc1C(=O)N(Cc1cncn1Cc1cccc(F)c1)CC1CC1 | 100 | 92 | 0 |
| CCCCCCNC(=O)C1Cc2c([nH]c3ccc(C)cc23)C2(CCN(Cc3ccccc3)CC2)N1 (stereo not given) | 84 | 25 | 25 |
| CN(C)c1ccc(OCCCCCCOc2ccccc2)cc1.Cl | 85 | 68 | 0 |
| CC(C)c1ccc(CN2CCC(NC(=O)c3ccc(-c4cccc(F)c4)s3)CC2)cc1.O=C(O)C(F)(F)F | 83 | 12 | 47 |
| CC(C)C(=O)ONC1=NC(=N)N(OCCCOc2cc(Cl)c(Cl)cc2Cl)C(C)(C)N1 | 95 | 96 | 64 |
| Nc1nc2c(cnn2CCCCCCCP(=O)(O)O)c(=O)[nH]1 | 94 | 91 | 0 |
| O=C(NCCN1CCOCC1)c1ccc(N2CCC(Oc3ccc4ccccc4c3)CC2)nc1 | 92 | 30 | 1 |
| O=C(NCCc1cccc(Cl)c1Cl)c1cnc(N2CCN(c3ccncc3)CC2)c(Cl)c1.O=C(O)C(F)(F)F | 100 | 99 | 47 |
| CC1(C)CC(=O)c2c(O)cc(OCc3ccncc3)cc2O1.Cl | 92 | 47 | 80 |
| Nc1cccc(CNCc2cccc(-c3ccc(-c4nc5ccccc5[nH]4)s3)c2)c1.O=C(O)C(F)(F)F | 100 | 90 | 8 |
| O=C(NC1CC1)c1ccc(Cn2c(SCc3cccc([N+](=O)[O-])c3)nc3ccccc3c2=O)cc1 | 91 | 65 | 12 |
| CCCc1cc(Cc2cnc(N)nc2N)cc(OCCCCCC(=O)O)c1OC.Cl | 95 | 2 | 8 |
| Cl.O=C(Nc1ccc(NC2=NCCN2)cc1)Nc1ccc(NC2=NCCN2)cc1 | 88 | 72 | 0 |
| CN(C)c1ccc(-c2nc3cc(N)ccc3[nH]2)cc1 | 100 | 97 | 1 |
| COc1ccc(Nc2ccnc3cc(Cl)ccc23)cc1OC | 100 | 91 | 36 |
